# Reference: PubChem BioAssay
# Activity calls are given as the source filed them.
# Experiments:
# [1] = compounds binding Alexa647 anti-His antibody – biochemical, small-molecule microarray, 635 nm fluorescence, artefact control for SMM control protein annotation, primary screen (AID 1128); settings: higher = more signal;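 note: score merges feature fluorescence with signal-to-noise for each printed compound spot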
# [2] = system: Human papillomavirus type 1a E7 protein (residues 1-88); test: HPV1a E7 small-molecule binders, primary screen, biochemical, small-molecule microarray, residues 1-88, 635 nm (AID 1129); settings: small-molecule microarray binding, fluorescence 635 nm; higher = more signal
# [3] = molecular target: Focal adhesion kinase 1 (Homo sapiens) (UniProt Q05397); test: PTK2 protein binding on printed compound slides – biochemical, small-molecule microarray, 635/667 nm fluorescence, BSA, DTT, primary screen (AID 1130); settings: 635 nm fluorescence, higher = more signal;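 note: composite of spot emission at 667 nm and signal to noise over triplicate slides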
# [4] = system: Fibrinogen (Alexa647-labelled); test: Alexa647-fibrinogen binding to printed small molecules – biochemical, small-molecule microarray, 635/667 nm fluorescence, artefact control for SMM control-protein annotation, profiling panel (AID 1131); settings: fibrinogen-A647 binding fluorescence, higher = more signal;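 note: z-score merges 667 nm fluorescence with per-spot signal-to-noise over triplicate slides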
# [5] = molecular target: Follistatin (Homo sapiens) (UniProt P19883); test: FST protein binding to printed compounds – biochemical, small-molecule microarray, 635/667 nm fluorescence, primary screen (AID 1132); settings: 635 nm fluorescence, higher = more signal
# [6] = molecular target: Fibroblast growth factor 2 (Homo sapiens) (UniProt P09038); test: basic fibroblast growth factor binding to printed compounds – biochemical, small-molecule microarray, 635/667 nm fluorescence, primary screen (AID 1133); settings: FGF2, fluorescence 635/667, higher = more signal
# [7] = JC-1 mitochondrial potential readout, lung cancer cells – cell-based, A549, JC-1 fluorescence, basal, 24 h, 100 nL, profiling panel (AID 1138); settings: higher = more signal;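 note: A549 lung adenocarcinoma cells under basal conditions with no added stimulus; test concentration not given here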
# Lefty1 = Lefty1 protein binding to printed compounds – biochemical, small-molecule microarray, 635/667 nm fluorescence, primary screen (AID 1139); settings: fluorescence 635/667, higher = more signal
# [8] = system: wheat germ agglutinin (Triticum aestivum), Alexa647-labelled; test: Alexa647-WGA lectin binding to printed small molecules – biochemical, small-molecule microarray, 635/667 nm fluorescence, artefact control for SMM control-protein annotation, profiling panel (AID 1140); settings: WGA-A647 binding, 635 nm fluorescence, higher = more signal;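 note: score merges 667 nm feature emission with signal to noise over triplicate slides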
# [9] = molecular target: Luciferin 4-monooxygenase (Photinus pyralis) (UniProt P08659); test: inhibition of purified Photinus pyralis luciferase – biochemical, luminescence, purified enzyme, 2006 set, primary screen (AID 1141); settings: purified firefly luciferase, SteadyGlo luminescence, 30 min; higher = more signal, called active from +8 up or from −8 down;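 note: cell-free assay with purified firefly luciferase at 100 ng per well in PBS; test concentration not given here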
# Chain of Luciferin 4-monooxygenase (Photinus pyralis) (P08659 whole entry, looked up): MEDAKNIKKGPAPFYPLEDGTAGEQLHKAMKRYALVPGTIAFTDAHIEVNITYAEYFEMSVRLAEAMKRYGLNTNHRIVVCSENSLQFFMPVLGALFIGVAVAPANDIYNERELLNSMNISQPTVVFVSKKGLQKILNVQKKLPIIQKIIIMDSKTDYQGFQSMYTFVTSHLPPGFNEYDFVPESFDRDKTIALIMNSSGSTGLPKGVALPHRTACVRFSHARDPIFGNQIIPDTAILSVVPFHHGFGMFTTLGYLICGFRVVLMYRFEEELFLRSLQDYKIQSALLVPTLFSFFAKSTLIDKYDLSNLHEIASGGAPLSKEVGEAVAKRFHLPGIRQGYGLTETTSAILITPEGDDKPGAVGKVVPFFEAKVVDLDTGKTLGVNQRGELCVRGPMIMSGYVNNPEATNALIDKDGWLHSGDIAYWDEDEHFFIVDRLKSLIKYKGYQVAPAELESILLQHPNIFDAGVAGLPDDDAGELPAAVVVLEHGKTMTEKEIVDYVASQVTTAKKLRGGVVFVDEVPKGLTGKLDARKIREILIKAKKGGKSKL
# Chain of Follistatin (Homo sapiens) (P19883 whole entry, looked up): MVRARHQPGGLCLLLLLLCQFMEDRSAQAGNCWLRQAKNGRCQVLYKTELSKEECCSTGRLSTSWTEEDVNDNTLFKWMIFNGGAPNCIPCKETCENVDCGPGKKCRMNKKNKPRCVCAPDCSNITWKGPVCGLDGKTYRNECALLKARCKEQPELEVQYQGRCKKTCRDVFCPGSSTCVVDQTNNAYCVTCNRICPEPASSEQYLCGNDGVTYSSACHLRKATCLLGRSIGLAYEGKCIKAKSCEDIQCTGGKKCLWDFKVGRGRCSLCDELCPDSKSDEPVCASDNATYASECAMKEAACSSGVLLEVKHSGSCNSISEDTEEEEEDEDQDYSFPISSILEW
# Chain of Fibroblast growth factor 2 (Homo sapiens) (P09038 whole entry, looked up): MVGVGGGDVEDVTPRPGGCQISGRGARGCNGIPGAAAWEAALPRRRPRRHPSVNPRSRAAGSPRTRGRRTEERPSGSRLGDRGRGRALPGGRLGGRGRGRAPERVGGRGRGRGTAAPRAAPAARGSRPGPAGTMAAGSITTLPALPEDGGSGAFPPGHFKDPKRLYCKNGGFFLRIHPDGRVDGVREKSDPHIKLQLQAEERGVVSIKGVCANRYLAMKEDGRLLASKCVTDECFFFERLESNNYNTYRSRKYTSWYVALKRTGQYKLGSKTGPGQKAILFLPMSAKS
# Chain of Focal adhesion kinase 1 (Homo sapiens) (Q05397 whole entry, looked up): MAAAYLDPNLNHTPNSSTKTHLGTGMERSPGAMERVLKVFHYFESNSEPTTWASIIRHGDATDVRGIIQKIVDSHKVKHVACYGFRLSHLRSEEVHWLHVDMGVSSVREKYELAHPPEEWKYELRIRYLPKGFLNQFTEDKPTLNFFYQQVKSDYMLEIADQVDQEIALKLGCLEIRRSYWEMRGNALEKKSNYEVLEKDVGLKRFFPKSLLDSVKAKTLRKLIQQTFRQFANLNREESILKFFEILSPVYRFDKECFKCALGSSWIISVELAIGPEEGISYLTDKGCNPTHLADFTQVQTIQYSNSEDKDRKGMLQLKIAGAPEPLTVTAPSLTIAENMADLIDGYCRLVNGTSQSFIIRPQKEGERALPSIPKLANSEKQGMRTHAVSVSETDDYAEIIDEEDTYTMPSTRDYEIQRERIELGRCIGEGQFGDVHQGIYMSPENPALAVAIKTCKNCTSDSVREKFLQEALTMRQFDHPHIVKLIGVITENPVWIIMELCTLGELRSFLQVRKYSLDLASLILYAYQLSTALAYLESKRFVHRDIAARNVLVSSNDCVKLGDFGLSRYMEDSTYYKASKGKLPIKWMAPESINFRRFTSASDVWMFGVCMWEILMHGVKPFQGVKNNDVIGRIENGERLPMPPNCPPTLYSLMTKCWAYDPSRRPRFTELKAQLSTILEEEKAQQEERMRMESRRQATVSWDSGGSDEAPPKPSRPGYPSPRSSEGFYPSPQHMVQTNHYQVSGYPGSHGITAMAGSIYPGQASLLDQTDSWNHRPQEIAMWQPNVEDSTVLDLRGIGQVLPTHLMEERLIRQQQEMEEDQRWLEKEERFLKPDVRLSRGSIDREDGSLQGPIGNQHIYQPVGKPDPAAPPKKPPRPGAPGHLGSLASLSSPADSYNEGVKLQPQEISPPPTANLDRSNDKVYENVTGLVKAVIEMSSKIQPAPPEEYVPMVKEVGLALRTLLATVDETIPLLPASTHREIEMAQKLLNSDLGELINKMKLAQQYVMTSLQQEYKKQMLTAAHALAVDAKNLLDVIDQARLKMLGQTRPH
Structure (SMILES),composite z-score [1],composite z-score [2],composite z-score [3],composite z-score [4],composite z-score [5],composite z-score [6],z-score [7],composite z-score (Lefty1),composite z-score [8],z-score [9]
CC(C)N1C(=O)C[C@@](C(=O)NCc2ccccc2)(c2ccc([N+](=O)[O-])cc2)[C@H]1c1ccc(CO)cc1,2.58,1,0.159,-0.511,0.692,0.118,0.316,0.119,0.549,0.982 (inactive)
CCOc1cc(C(O)C2C=CC3C(=O)N(c4ccccc4)C(=O)C3N2Nc2ccc([N+](=O)[O-])cc2)ccc1O (stereo not given),0.73,1.06,0.106,0.0405,0.165,0.0474,-1.52,0.107,0.14,-0.021 (inactive)
CC(C)c1ccc(NN2C(C(O)c3cccc(O)c3)C=CC3C(=O)N(c4ccccc4)C(=O)C32)cc1 (stereo not given),1.16,1.25,0.781,0.992,1.35,-0.179,0.116,0.61,0.754,-0.824 (inactive)
COc1ccc([Si](C)(C)[C@H]2[C@H](CCn3cc(CCO)nn3)O[C@@]3(C(=O)N(Cc4ccc(N5CCOC5=O)cc4)c4ccccc43)[C@@H]2C)cc1,1.88,1.16,0.105,0.505,0.308,0.308,1.26,0.419,0.829,-0.648 (inactive)
CC(=O)NCCCC[C@@H]1NC(=O)[C@@H]2C[C@H](C(=O)NCCCCN(C)C)[C@H](c3ccc(O)cc3)N2C1=O,0.231,-0.529,-0.2,-2.52,0.296,1.14,0.485,-0.0932,0.225,0.869 (inactive)
COC(=O)C1=CC(CCCO)=CC(C2CC2)N(Cc2sc3ccccc3c2Cl)C=C1C(=O)OC (stereo not given),3.11,1.25,1.31,1.04,0.939,0.0634,1.14,0.222,0.728,-0.96 (inactive)
COc1ccc([Si](C)(C)[C@H]2[C@H](CCn3cc([C@H](O)c4ccccc4)nn3)O[C@@]3(C(=O)N(Cc4cccc(N5CCC5=O)c4)c4ccccc43)[C@@H]2C)cc1,0.396,0.302,-0.0817,0.435,1.34,1.54,2.35,0.811,0.219,-0.719 (inactive)
COc1ccc(CCNC(=O)[C@@H]2c3ccccc3C(=O)N(Cc3ccc(OC(F)(F)F)cc3)[C@H]2c2ccc(CO)cc2)cc1,1.66,0.901,0.658,0.0913,1.18,0.494,1.48,0.147,0.213,-0.243 (inactive)
C[C@H]1NC(=O)[C@H](Cc2ccccc2)NC(=O)[C@@]23C(=O)N[C@@H](Cc4ccccc4)C2[C@H](C)[C@@]2(C)O[C@H]2C3/C=C/C/C=C\CNC1=O (stereo not given in full),-0.708,-1.27,-0.261,-1.75,0.275,0.0643,0.593,-0.94,-0.585,-0.923 (inactive)
C=C(COC)C(=O)CC[C@@H](OC(=O)c1cccnc1)c1ccc(CO)o1,-0.131,0.0982,-0.111,0.39,1.18,1.46,0.217,0.911,-0.0265,-2.05 (inactive)
COc1ccc(C(O)C2C=CC3C(=O)N(C)C(=O)C3N2Nc2ccccc2)cc1OCc1ccccc1 (stereo not given),1.05,1.27,0.091,1.01,0.336,-0.0667,-0.295,0.0084,1.34,-0.51 (inactive)
Cc1ccccc1C(O)C1C=CC2C(=O)N(C)C(=O)C2N1Nc1ccccc1 (stereo not given),1.23,1.16,0.175,1.01,0.459,-0.462,0.0888,-0.395,1.38,0.292 (inactive)
COc1cc(CO)ccc1OC(C)=O,0.529,0.741,0.315,0.555,1.07,0.502,1.54,0.636,0.243,-0.743 (inactive)
CN1CCC(CCCO)=CC1c1ccc(CN2CCCC2)cc1 (stereo not given),0.358,1.06,-0.0595,-0.294,1.42,1.65,0.0421,1.57,1.18,0.536 (inactive)
Cc1ccc([C@H]2[C@H](C(=O)O)[C@H](Sc3ccccc3)[C@@H](C(C)C)N2S(=O)(=O)c2ccc(C)cc2)cc1,0.229,1.19,0.344,0.996,0.744,-0.228,-1.31,0.127,0.798,0.426 (inactive)
O=C1C[C@@](C(=O)NC2CC2)(c2ccc([N+](=O)[O-])cc2)[C@@H](c2ccc(CO)cc2)N1CC12CC3CC(CC(C3)C1)C2,0.294,0.831,0.473,0.934,1.21,0.0882,0.0799,0.427,0.553,1.12 (inactive)
C=CC[C@@H](OC(=O)Nc1ccc(OC)cc1)c1ccc(O)c2ccccc12,0.235,1.17,2,0.656,1.39,1.94,-1.3,1.35,0.542,-6.72 (inactive)

Structure (SMILES),composite z-score [1],composite z-score [2],composite z-score [3],composite z-score [4],composite z-score [5],composite z-score [6],z-score [7],composite z-score (Lefty1),composite z-score [8],z-score [9]
O=C1C2C=CC(C(O)c3cccs3)N(Nc3ccccc3F)C2C(=O)N1c1ccccc1 (stereo not given),1.29,1.09,0.961,0.916,0.414,-0.282,-0.265,-0.0918,0.127,1.71 (inactive)
C=CCOC(=O)[C@@H]1[C@H]2C(=O)O[C@H](c3ccccc3)[C@H](c3ccccc3)N2[C@H](c2ccc(OCCOC(=O)[C@@H]3C[C@@H]4C(=O)NCC(=O)N4[C@@H]3c3cccc(OCCO)c3)cc2)[C@@]12C(=O)Nc1ccc(I)cc12,1.26,1.17,0.259,0.615,1.32,1.31,-1.21,0.914,0.449,-0.408 (inactive)
COCCOC(=O)N1C(=O)[C@@]2(c3cc(C#CCNC(N)=O)ccc31)[C@H](C(=O)N1CCc3cc(OC)c(OC)cc3C1)[C@H]1C(=O)O[C@H](c3ccccc3)[C@H](c3ccccc3)N1[C@@H]2c1ccc(OCCO)cc1,0.101,0.158,-0.0354,0.108,1.3,1.41,-1.49,0.881,0.385,-0.553 (inactive)
O=c1cccc(CCc2ccccc2)o1,1.24,0.741,0.675,-0.229,0.641,0.257,0.426,0.593,0.211,0.0302 (inactive)
COC(=O)c1c(CC[C@@H](CO)NC(=O)N[C@@H](Cc2ccccc2)Cn2cc(C3(O)CCCCC3)nn2)oc(C(C)=O)c1C(=O)OC,1.37,0.868,0.0673,0.307,0.691,0.957,-0.941,1.31,-0.267,0.896 (inactive)
Cc1ccc(S[C@]2(C(=O)NC3CC3)CC(=O)N(Cc3ccccc3)[C@@H]2c2ccc(CO)cc2)cc1,0.116,-0.663,-0.526,-0.816,-0.432,-0.596,0.424,-0.663,0.222,-0.585 (inactive)
C=CCOC(=O)[C@H]1[C@@H]2C(=O)O[C@@H](c3ccccc3)[C@@H](c3ccccc3)N2[C@@H](c2ccc(OCCOC(=O)[C@@H]3C[C@@H]4C(=O)NCC(=O)N4[C@@H]3c3ccc(O)cc3)cc2)[C@]12C(=O)Nc1ccccc12,1.56,1.19,0.564,0.478,1.35,1.72,-1.43,1.18,-0.233,-2.56 (inactive)
CCCN1C(=O)[C@]2(COC(c3ccc(OCCCO)cc3)=N2)Cc2ccccc21,2.63,1.23,0.473,0.551,1.35,1.26,0.306,-0.222,0.974,-1.66 (inactive)
[N-]=[N+]=Nc1ccccc1[C@H]1OC(c2ccc(OCCCO)cc2)=N[C@@]1(CCS(=O)(=O)c1ccccc1)C(=O)O,1.2,0.478,0.042,0.773,0.395,0.174,-1.72,-0.782,0.85,-12.4 (active)
C=C(CCCC)/C(=C/C[C@H](OC(C)=O)c1ccc(CO)o1)c1cnc2ccccc2c1,0.867,1.18,-0.0622,0.713,1.27,1.18,-0.566,1.29,1.18,-1.88 (inactive)
CC(C)OC(=O)CC(=O)CC(O)c1ccc(C#N)cc1 (stereo not given),0.548,1.14,0.762,1.04,-0.337,-0.581,0.409,-0.783,0.731,0.902 (inactive)
CCCCCN1CC=CC23O[C@@H]4C=CCOC(=O)[C@@H]4[C@H]2C(=O)N(CCCO)[C@@H]3C1=O (stereo not given in full),1.5,0.789,0.532,-1.05,0.105,-0.128,-0.483,0.632,-0.895,-0.0247 (inactive)
COCC(=C=CC[C@@H](O)c1ccc(CO)o1)CCO,-0.145,0.114,-0.29,-0.23,1.24,0.958,-0.0212,1.24,0.43,-0.877 (inactive)
C=CCC(OC(C)=O)[C@@H]1[C@@H](N(Cc2cc3ccccc3o2)C(=O)c2ccc(C)cc2)c2cc(OCCCO)ccc2N1C(=O)c1ccc2ccccc2c1 (stereo not given in full),0.192,-0.409,0.281,0.257,0.503,0.286,1.24,0.217,0.32,-1.76 (inactive)
CC(C)C[C@@H]1NC(=O)[C@H]2C[C@@H](C(=O)NCCCCCNC(=O)CS)[C@@H](c3cccc(OCCO)c3)N2C1=O,2.41,1.21,0.603,0.374,1.44,1.7,-0.628,1.35,0.195,-1.15 (inactive)
CCOC(=O)[C@H]1C/C=C/C[C@H](C(=O)OCC)C(=O)O[C@H]2[C@@H](OC)O[C@H](CO)[C@@H](OC(=O)Nc3ccc4c(c3)OCO4)[C@@H]2OC1=O,2.08,1.2,0.528,0.485,-0.114,0.254,-1.25,0.403,-0.115,-1.93 (inactive)
CCOC(=O)C[C@H]1[C@H](OC(=O)c2ccc(-c3ccccc3)cc2)[C@@H](NC(=O)c2ccc3ccccc3c2)c2cc(OCCCO)ccc2N1C(=O)Cc1ccc(OC)cc1,-0.034,0.401,0.463,0.536,-0.187,-0.0546,-0.0901,-0.154,-0.006,1.13 (inactive)
